A short description of assay [1]: Viability qHTS for spleen associated tyrosine kinase inhibitor (SYKi) naive MV4-11 cells (AID 1963823). Also: nearly all actives have a fitted effect of over 40% in size. To be noted: MV4-11 AML viability, CellTiter-Glo luminescence, 72 h; series mostly up to 45 µM. The method, boiled down: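 Read-out: CellTiter-Glo luminescence. Exposure: 72 hr, 37 C, 5% CO2, 95% humidity. Cells: MV4-11 without SYK inhibitor history, 500/well, qHTS format.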
In general terms: qHTS replaces the single test concentration by a dilution series.

The nature of assay [2]: Viability qHTS for spleen associated tyrosine kinase inhibitor (SYKi) drug resistant MV4-11 cells (AID 1963824). Also: nearly all actives have a fitted effect of over 35% in size. To be noted: SYKi-resistant MV4-11 viability, CellTiter-Glo, 72 h; series mostly up to 45 µM. In short, it runs like this: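 SYK inhibitor-resistant MV4-11 AML cells, 500 per well, added to predispensed compounds and incubated 72 hr at 37 C, 5% CO2. Viability measured by CellTiter-Glo luminescence after 10 min at room temperature.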

Molecules are shown by their SMILES. Inconclusive results are not listed. Unmarked numbers belong to inactive results. Calls of active or inactive are those of the source. Calls follow the shape of the dose curve; as a rule, active = well fitted cell-killing curve with a large enough effect; inconclusive = small, poorly fitted or top-dose-only effect, or effect the other way; inactive = no such curve, though single readings can be large or run the other way.
Potency is read from the fitted curve at half-maximal effect.

For `CCC/C=C/C=C/C1CC(O)C(O)C(=O)C1CO` (configuration not stated), the Potency entry in assay [1] and in assay [2] was “inactive” in each case.

`CCOCCn1nc(CC)c2nc(N3CCC(C(=O)O)CC3)nc(Nc3cc(C)ccn3)c21`: the Potency result in assay [1] and in assay [2] was “inactive” each time.

As for `O=C(O)c1ccnc2cc(-c3nc4ccccc4n3CCN3CCCCC3)sc12`, the Potency result in assay [1] and in assay [2] was “inactive” in each case.

As to `Cc1cc(=O)oc2cc(NC(=O)[C@H](CCC(=O)O)NC(=O)[C@H](CC(C)C)NC(=O)[C@H](CC(C)C)NC(=O)OCc3ccccc3)ccc12`, the Potency entry in assay [1] and in assay [2] was “inactive” in each case.

In the case of `COC(=O)C1=CO[C@@H](O[C@@H]2O[C@H](CO)[C@@H](O)[C@H](O)[C@H]2O)[C@@H]2[C@@H](C(=O)O)CC[C@H]12`, the Potency result in assay [1] and in assay [2] was “inactive” each time.

Turning to `C=C(CCC1=C(C)[C@H]2[C@H](CC3[C@@H]4CC=C5C[C@@H](O)C[C@@H](O)[C@]5(C)C4[C@H](O)C[C@@]32C)O1)CO[C@@H]1O[C@H](CO)[C@@H](O)[C@H](O)[C@H]1O` (some centres not stated), the Potency in assay [1] was 0.611 µM (active); in assay [2], 0.485 µM (active).

Turning to `Cc1cc2c(F)c(Oc3ncnn4cc(OCC(C)OC(=O)C(C)N)c(C)c34)ccc2[nH]1` (configuration not stated), the values for the Potency in assay [1] and in assay [2] were 10.3 µM (active) and 8.2 µM (active), respectively.

Regarding `Nc1nonc1-c1nc2cnccc2n1C1CCCCC1`, the Potency in assay [1] is 0.517 µM (active); in assay [2], 0.731 µM (active).

On to `CC1(CO)CC2C(O)C3=C(CC(C)(O)C2C1)C(=O)OC3` (configuration not stated), for which the Potency entry in assay [1] and in assay [2] was “inactive” throughout.

`CN1C(=O)c2ccccc2-n2c(nc3ccccc3c2=O)[C@@]12O[C@H]2c1ccccc1`: the Potency in assay [1] was 3.6 µM (active). Also, in assay [2], the Potency result is “inactive”.

On to `O=C(Nc1ccc(C(O)(C(F)(F)F)C(F)(F)F)cc1)c1ccc(C(F)(F)F)cc1`, for which the Potency in assay [1] and in assay [2] was 1.84 µM (active) each time.

On to `Cc1cn([C@H]2C[C@H](O)[C@@H](CO)O2)c(=O)nc1N`, for which the Potency result in assay [1] and in assay [2] was “inactive” each time.

As to `Cc1ccc(C(=O)Nc2noc3ccccc23)cc1`, the Potency result in assay [1] was “inactive”. For the same molecule, the Potency in assay [2] was 10.3 µM (active).

Regarding `O=C(Nc1ccc(Cl)cc1F)c1ccccc1O`, the Potency in assay [1] is 9.2 µM (active); in assay [2] it was 7.31 µM (active).

In the case of `C[C@@H]1C(=O)O[C@H]2CC34[C@H]5C[C@@H](C(C)(C)C)C36[C@@H](OC(=O)[C@@H]6O)O[C@@]4(C(=O)O5)[C@]21O` (some centres not stated), the Potency entry in assay [1] and in assay [2] was “inactive” in each case.

For `COC(=O)C1=COC(O[C@@H]2O[C@H](CO)[C@@H](O)[C@H](O)[C@H]2O)[C@@H]2[C@@](C)(O)[C@@H](OC(=O)/C=C/c3ccccc3)C[C@]12O` (some centres not stated), the Potency entry in assay [1] and in assay [2] was “inactive” in each case.

On to `CC(C)=CC1C[C@](C)(O)[C@@H]2[C@H]3CCC4[C@@]5(C)CC[C@H](O[C@@H]6OC[C@H](O)[C@H](O[C@@H]7O[C@H](CO[C@@H]8O[C@H](CO)[C@@H](O)[C@H](O)[C@H]8O)[C@@H](O)[C@H](O)[C@H]7O)[C@H]6O[C@@H]6O[C@@H](C)[C@H](O)[C@@H](O)[C@H]6O)C(C)(C)[C@@H]5CC[C@@]4(C)[C@@]34CO[C@@]2(C4)O1` (some centres not stated), for which the viability (% of control) in assay [1] was 74.2% [at 9.25 µM]. Besides, the viability, % of control in assay [2] was 96.9% [at 9.25 µM].

Consider `Clc1ccc2c(c1)N=C(N1CCNCC1)c1ccccc1N2`, for which the Potency in assay [1] and in assay [2] was 20.6 µM (active) in each case.

In the case of `CC1(C)S[C@@H]2[C@H](NC(=O)[C@H](NC(=O)N3CCN(S(C)(=O)=O)C3=O)c3ccccc3)C(=O)N2[C@H]1C(=O)O`, the Potency entry in assay [1] and in assay [2] was “inactive” throughout.

Consider `C=CC(=O)N1CCCC(n2nc(-c3ccc(Oc4ccccc4)cc3)c3c(N)ncnc32)C1` (configuration not stated), for which the Potency in assay [1] was 0.58 µM (active); in assay [2], 1.16 µM (active).

On to `O=C(O)c1ccc(S(=O)(=O)N(Cc2ccc(OC(F)(F)F)cc2)c2ncc(C(F)(F)F)cc2Cl)cc1`, for which the Potency is 20.6 µM (active) in assay [1] and 23.1 µM (active) in assay [2].

Take `COC(=O)c1c(CC=C(C)C)c(OC2OC(CO)C(O)C(O)C2O)c2ccccc2c1OC1OC(CO)C(O)C(O)C1O` (configuration not stated): the Potency entry in assay [1] and in assay [2] was “inactive” in each case.

Consider `CCC[C@@H](NC(=O)N1C(=O)C(CC)(CC)[C@@H]1Oc1ccc(C(=O)N2CCN(C)CC2)cc1)c1ccc2c(c1)OCO2`, for which the Potency in assay [1] was 18.4 µM (active); in assay [2], 20.6 µM (active).

Take `Cc1ccc(C)c(NC(=O)CNS(=O)(=O)c2ccc3[nH]c(=O)oc3c2)c1`: the Potency result in assay [1] and in assay [2] was “inactive” throughout.

Regarding `CC1=CC(=O)[C@]2(O[C@@H]3O[C@@H](C)[C@H](O)[C@@H](O)[C@H]3OC(=O)/C=C/c3ccccc3)C=CO[C@@H](O[C@@H]3O[C@H](CO)[C@@H](O)[C@H](O)[C@H]3O)[C@H]12`, the Potency result in assay [1] and in assay [2] was “inactive” in each case.

Consider `COc1cc(/C=C/C(=O)O[C@@H]2O[C@H](CO)[C@@H](O)[C@H](O)[C@H]2O)ccc1O`, for which the Potency result in assay [1] and in assay [2] was “inactive” each time.

The values are drawn from PubChem BioAssay (NCATS).
